Source: PubChem BioAssay AID624330 (Southern Research Specialized Biocontainment Screening …, 2012)
The whole screen tested about 340,000 compounds, of which about 2,100 (0.62%) were called active.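 The calls were made as follows: active = first-screen hits whose inhibition reached a set limit at any dose in the follow-up dose series; inconclusive = inhibition above the set first-screen limit but never retested; inactive = the rest.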 The list is a sample of the results. Entries with a potency or affinity are not part of this list.

biological target: Rac GTPase-activating protein 1 (Homo sapiens) (UniProt Q9H0H5); assay: blockers of MgcRacGAP-driven Rac1 GTP hydrolysis – biochemical, ADP Hunter fluorescence, primary and confirmatory, confirmation (AID 624330); details: MgcRacGAP-stimulated Rac1 GTP hydrolysis, at 30 µM, hits give high values, GST-tagged Rac1 F28L mutant substrate;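 also: fluorescence reports GDP produced by GAP-driven GTP hydrolysis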
Sequence (Q9H0H5 whole entry, looked up): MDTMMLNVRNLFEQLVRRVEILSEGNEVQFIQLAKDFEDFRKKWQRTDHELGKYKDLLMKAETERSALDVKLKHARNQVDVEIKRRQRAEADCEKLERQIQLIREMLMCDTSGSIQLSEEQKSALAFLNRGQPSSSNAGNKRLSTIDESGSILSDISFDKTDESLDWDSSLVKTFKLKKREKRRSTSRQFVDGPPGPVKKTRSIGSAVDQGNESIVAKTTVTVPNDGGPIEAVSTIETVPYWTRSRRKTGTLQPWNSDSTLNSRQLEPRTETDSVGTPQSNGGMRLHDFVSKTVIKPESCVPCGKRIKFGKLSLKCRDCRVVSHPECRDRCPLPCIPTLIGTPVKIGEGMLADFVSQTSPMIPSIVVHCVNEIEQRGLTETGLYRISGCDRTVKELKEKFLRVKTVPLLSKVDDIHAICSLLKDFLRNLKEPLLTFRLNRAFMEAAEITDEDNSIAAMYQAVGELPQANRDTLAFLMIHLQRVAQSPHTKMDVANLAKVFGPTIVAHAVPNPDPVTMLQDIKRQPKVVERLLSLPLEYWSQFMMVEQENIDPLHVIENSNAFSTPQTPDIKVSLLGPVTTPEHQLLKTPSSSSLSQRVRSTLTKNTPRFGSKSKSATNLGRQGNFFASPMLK

inhibition, inactive:
Cc1cc(C)n(CC(=O)N2c3ccccc3Sc3ccccc32)n1 4.56%
Cc1nn(CC(O)CN2c3ccccc3Sc3ccccc32)c(C)c1Br (stereo unspecified) 7.34%
COc1ccc(NCc2ccc([N+](=O)[O-])s2)cc1 23.5%
COc1ccccc1NCc1ccc([N+](=O)[O-])s1 15.3%
COC(=O)c1ccc(Sc2ccc(C)cc2)c(N)c1 9.92%
Cc1ccc(Sc2ccc(N)cc2C#N)cc1 4.36%
Nc1ccc(C(=O)OCCc2ccccc2)cc1 6.65%
NC(=S)c1ccc(OCCCc2ccccc2)cc1 8.89%
CC(=O)NC(Cc1ccc(C(C)C)cc1)C(=O)NC1CCN(c2nc(C)cc(C)n2)CC1 (stereo unspecified) 7.86%
CC(c1ccc2ccccc2c1)c1ccccc1C(=O)O (stereo unspecified) 5.25%
N#C/C(=C/c1ccc(N2CCCCCC2)o1)c1ccc(Cl)cc1 38.4%
N#C/C(=C\c1ccc(N2CCOCC2)cc1)c1ccccc1 -4.89%
N#C/C(=C/c1ccc(N2CCOCC2)o1)c1ccc(Cl)cc1 41.4%
N#C/C(=C/c1ccc(N2CCOCC2)o1)c1ccc(Br)cc1 27%
COC(=O)C1=C(C)N(Cc2ccco2)C(=O)/C1=C\c1ccc(N(C)C)cc1 1.57%
CCN(CC)c1ccc(C=C2C(=O)OC3(CCCCC3)OC2=O)cc1 4.11%
O=C1c2ccccc2C(=O)N1Cc1ccco1 8.18%
CCN(CC)c1ccc(C=C2C(=O)OC3(CCCC3)OC2=O)cc1 14.2%
O=C1c2cccc3cccc(c23)C(=O)N1Cc1ccco1 6.44%
CN(C)c1ccc(C=C2SC(=S)N(Cc3ccco3)C2=O)cc1 9.1%
COCCNC(=S)N/N=C/c1c2ccccc2cc2ccccc12 6.58%
COc1ccccc1CC(=O)Nc1ccc2c(C)cc(=O)oc2c1 4.86%
COC(=O)C(CC(C)C)NC(=O)c1cccs1 (stereo unspecified) 0.95%
COc1ccc(N=C2S/C(=C\c3cccs3)C(=O)N2CC(C)C)cc1 12.5%
O=C(CN1CCN(Cc2cccc(C(F)(F)F)c2)CC1)NCC(=O)Nc1ccc(F)c(F)c1F 3.75%
CC(C(=O)NCC(=O)Nc1ccc(F)c(F)c1F)N1CCN(Cc2ccc(C#N)cc2)CC1 (stereo unspecified) -0.12%
CC(C(=O)Nc1ccc(F)c(F)c1F)N1CCCCCC1 (stereo unspecified) 9.76%
O=C(CN1CCCCC1)NCC(=O)Nc1ccc(F)c(F)c1F -2.94%
COc1ccc(N(CC(C)C)S(=O)(=O)c2nnc(NC(=O)CC(C)C)s2)cc1 2.69%
CC(=O)Nc1cc(-c2ccccc2)nn1Cc1ccc(Cl)cc1 -1.04%
[O-]/[N+](=N\Nc1ccc(Cl)cc1)c1ccccc1 9.79%
CN(C)c1ccc(C=Cc2ccnc3c(O)cccc23)cc1 8.47%
CC[n+]1ccccc1/C=C/c1ccc(N(C)C)cc1 10.2%
CC[n+]1cc(C)ccc1/C=C/c1ccc(N(C)C)cc1 7.19%
CN(C)c1ccc(/C=C/c2cc[n+](C)cc2)cc1 22.9%
CN1/C(=C/c2cc[n+](C)c3ccccc23)C=Cc2ccccc21 31.4%
CN1C=C/C(=C\c2cc[n+](C)c3ccccc23)c2ccccc21 -0.62%
Fc1ccc(C2CC(c3ccco3)n3ncnc3N2)cc1 (stereo unspecified) -3.61%
Cc1cc(C(=O)Nc2sccc2C(N)=O)c(C)o1 2.82%
CCc1ccc2oc(C(=O)Nc3cccnc3)c(C)c2c1 3.43%
COc1ccc(NC(=O)NC(C)c2ccccc2)cc1 (stereo unspecified) 7.88%
CN1CCN(c2nc3ccccn3c(=O)c2/C=C(\C#N)S(=O)(=O)c2ccccc2)CC1 10.8%
O=C(CCN1C(=O)C2C3CC(C(Br)C3Br)C2C1=O)OCC(=O)c1ccccc1 (stereo unspecified) 7.46%
O=C(CNS(=O)(=O)c1ccc(Cl)cc1)NC1CCCCC1 -0.07%
Cc1cc(C(=O)NCc2ccc(F)cc2)n(-c2ccccc2)n1 12.3%
COc1ccc(CN2CCN(CCCc3ccccc3)C(CCO)C2)c(OC)c1 (stereo unspecified) 3.22%
COc1cccc(N2CCN(Cc3ncc(-c4ccccc4)o3)CC2)c1 7.37%
Fc1c(F)c(F)c(N/N=C/c2c[nH]c3ccccc23)c(F)c1F 3.69%
CC(C)n1c(/N=C/c2c[nH]c3ccccc23)nc2ccccc21 1.11%
Cc1cc(N/N=C/c2c[nH]c3ccccc23)c2ccccc2n1 -1.16%
COc1ccc(/C=N/Nc2nc3ccccc3[nH]2)c(OC)c1OC 12.8%
Cc1ccc(/C=N/Nc2nc3ccccc3[nH]2)s1 -6%
Cc1cc(=O)[nH]c(N/N=C/c2c[nH]c3ccccc23)n1 22.9%
Cn1c(/N=C/c2c[nH]c3ccccc23)nc2ccccc21 8.49%
Cc1ccccc1/C=N/Nc1nc2ccccc2[nH]1 18.4%
Cc1ccc(-c2nc(C3CCN(S(C)(=O)=O)CC3)no2)cc1 10.6%
O=C1NC(Cc2ccccc2)c2nc3ccc(Cl)cc3c(=O)n2-c2ncccc21 (stereo unspecified) 7.29%
CC(NS(C)(=O)=O)C(c1cccs1)N1CCN(C)CC1 (stereo unspecified) 10.3%
CCOC(=O)N1CCN(CC(O)COc2ccc(C(C)C)c(C)c2)CC1 (stereo unspecified) 5.78%
COCC1CCCCN1C(=O)c1ccc(OC2CCN(CCc3ccccc3)CC2)cc1 (stereo unspecified) 10.2%
COC(=O)c1cc(S(=O)(=O)N2CCC(c3cc(OC)ccc3OC)C2)c[nH]1 (stereo unspecified) 8.61%
Cc1ccc(-c2sc(C)nc2CC(=O)O)cc1 13.9%
O=C(Nc1cccc(-n2cnnn2)c1)c1cc(Cl)nc(Cl)c1 9.64%
COc1ccccc1/C=C/C(=O)OCc1nc2ccccc2c(=O)[nH]1 7.19%
CC(C)(Oc1ccc(Cl)cc1)C(=O)NC1CC1 7.55%
CCC(C)c1ccc(OCC(=O)Nc2ccc3c(c2)C(=O)NC3=O)cc1 (stereo unspecified) 5.62%
c1ccc(-c2ccccc2OCCCCN2CCCCC2)cc1 29.3%
C=CCNC(=S)N/N=C(\C)c1ccc(-n2ccnc2)cc1 -11.5%
CN(CC(=O)Nc1ccc(Cl)cc1)C1CCCCC1 9.37%
CN(CC(=O)Nc1ccc(S(N)(=O)=O)cc1)C1CCCCC1 1.98%
CC1CCCCN1CC(=O)Nc1ccc2c(c1)OC(F)(F)O2 (stereo unspecified) -6.38%
O=C(CN1CCOCC1)Nc1ccc2c(c1)OC(F)(F)O2 1.95%
CN(CC(=O)Nc1ccc(Cl)c(Cl)c1)C1CCCCC1 23.1%
COc1ccc(NC(=O)CN(C)C2CCCCC2)cc1Cl 12.2%
c1ccc(Cc2nc3ccccc3o2)cc1 8.84%
CCN(c1ccccc1)S(=O)(=O)c1ccc(C(=O)Nc2cccc(NC(C)=O)c2)cc1 5.09%
COc1ccc(/C=C2\SC(=S)N(CCC(=O)Nc3ccc(C(=O)O)cc3)C2=O)cc1OC 0.85%
CC(=O)Nc1ccc(N=NN2CCOCC2)cc1 4.54%
COCC(=O)Nc1ccc(F)cc1 -1.69%
CC(=O)Nc1ccc(N=Nc2ccccc2)cc1 0.87%
NC(=Nc1ccccc1)Nc1ccccc1 7.17%
O=C(CC(=O)Nc1ccc(F)cc1)Nc1ccc(F)cc1 5.61%
CC(=Nc1ccccc1)Nc1ccccc1 5.11%
O=C(Cc1ccccc1)Nc1ccc(C(=O)Nc2ccc(O)cc2)cc1 24.4%
O=C(COC(=O)c1ccc(O)cc1)Nc1ccccc1 10.2%
CCC(Oc1ccccc1)C(=O)Nc1ccccc1N1CCCC1 (stereo unspecified) 7.77%
CNC(=O)c1oc(-c2ccccc2)nc1C 10.8%
O=C(COC(=O)C1CC(=O)N(c2ccc3c(c2)OCCO3)C1)Nc1ccc2c(c1)CCC2 (stereo unspecified) 8.9%
O=C1CC(NS(=O)(=O)c2cccnc2)CN1c1cccc(F)c1 (stereo unspecified) 6.2%
COC(=O)C(C(=O)N1CCN(C)CC1)C1CCCCCC1 (stereo unspecified) -1.36%
Cc1ccc(NC(=O)c2cc(S(=O)(=O)N3CCOCC3)ccc2Cl)cc1S(=O)(=O)N1CCOCC1 9.95%
Cc1ccc(Nc2nc3ccccc3n3cnnc23)c(Cl)c1 5.8%
CCN(CC)C(=O)Cn1cc(C(=O)C(=O)NCCc2c[nH]c3ccccc23)c2ccccc21 7.03%
CCN(CC)CCN(C(=O)c1cc2ccccc2cc1OC)c1nc2ccc(F)cc2s1 6.61%
COc1cc(OC)c(OC)cc1CN1CCN(Cc2ccc(C(F)(F)F)cc2)CC1 24.6%
FC(F)(F)c1ccc(CN2CCCCCC2)cc1 16.1%
COc1ccc(CN2CCCCCC2)cc1 18.2%
COc1cc(CN2CCN(C(O)(c3ccccc3)c3ccccc3)CC2)cc(OC)c1OC 27.9%
O=C(O)CC1(CC(=O)NCc2cc(F)cc3c2OCOC3)CCCCC1 5.25%
CN(CCc1cn[nH]c1)C(=O)CC1C(=O)NCCN1Cc1ccccc1C(F)(F)F (stereo unspecified) -8.64%
Cc1ccc(C(=O)NC(=O)CSc2ncccc2C(=O)O)cc1 1.2%
